Only some compounds are listed: those with a hit (about 1.1% of all), similar ones and a draw of the others.
NCOA1 inh = SRC1 coactivator transcriptional activity inhibitors, primary screen, cell-based, luminescence | Nuclear receptor coactivator 1 (Homo sapiens), Q15788 | HEK293 GAL4-SRC1 luciferase reporter | inhibition, % at 3.6 µM | hit rate 0.12% among 360,000;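 active = inhibition above the campaign mean plus 3 SD, with each screening campaign given its own cutoff, cut at about 60% in these data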;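 also: 0% = DMSO treated cells and 100% = gossypol at 36 µM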
SRC3 inh = SRC3 coactivator transcriptional activity inhibitors, primary screen, cell-based, luminescence. Nuclear receptor coactivator 3 (Homo sapiens), Q9Y6Q9. HEK293 GAL4-SRC3 luciferase reporter. inhibition, % at 3.6 µM. hit rate 0.17% among 360,000. AID 588352, 2011;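 active = inhibition above a per-campaign cutoff, the mean of all compounds plus 3 SD, cut at about 60% in these data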;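 also: 0% = DMSO-treated cells and 100% = gossypol-treated cells at 36 µM; higher means less SRC3-driven luciferase light from the GAL4 reporter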
NCOA2 inhibitor = inhibition of GAL4-SRC2 driven luciferase reporter, primary screen, SRC2 inhibitor project, cell-based, luminescence. HEK293 GAL4-SRC2 luciferase reporter. hit rate 0.17% among 370,000. inhibition, % at 9 µM;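 active = inhibition above the mean inhibition of all tested compounds plus 3 SD, set per campaign, cut at about 52% in these data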;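 also: 0% = DMSO treated cells and 100% = cells given Gossypol at 36 µM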
GalR3 antag = GalR3 antagonists in HEK293 cells, primary screen, cell-based, fluorescence readout; HEK293 GalR3-CNG cAMP membrane potential fluorescence; galR3 body fused to GalR1 C-terminus; hit rate 0.44% among 360,000; inhibition, % at 3 µM; AID 651719, 2012; Galanin receptor type 3 (Homo sapiens), O60755;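 active = inhibition above the screen-wide average plus 3 SD, cut at about 13% in these data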;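 also: forskolin and galanin both at EC90 stimulate the cells; cAMP rise reported by CNG channel membrane potential dye signal; 0% = forskolin plus galanin with DMSO and 100% = forskolin alone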
NR5A2 inv ag = LRH-1 (NR5A2) inverse agonists, primary screen, cell-based, luminescence, HEK293T, StAR-luciferase reporter | Nuclear receptor subfamily 5 group A member 2 (Homo sapiens), O00482 | hit rate 0.13% among 360,000 | AID 602396, 2012 | LRH-1 transfected, 24 h | inhibition, % at 3.6 µM;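 active = inhibition above the mean inhibition of all tested compounds plus 3 SD, cut at about 73% in these data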;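 also: 0% = DMSO wells and 100% = reporter-only cells lacking LRH-1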
Target sequence (O00482 whole entry, looked up): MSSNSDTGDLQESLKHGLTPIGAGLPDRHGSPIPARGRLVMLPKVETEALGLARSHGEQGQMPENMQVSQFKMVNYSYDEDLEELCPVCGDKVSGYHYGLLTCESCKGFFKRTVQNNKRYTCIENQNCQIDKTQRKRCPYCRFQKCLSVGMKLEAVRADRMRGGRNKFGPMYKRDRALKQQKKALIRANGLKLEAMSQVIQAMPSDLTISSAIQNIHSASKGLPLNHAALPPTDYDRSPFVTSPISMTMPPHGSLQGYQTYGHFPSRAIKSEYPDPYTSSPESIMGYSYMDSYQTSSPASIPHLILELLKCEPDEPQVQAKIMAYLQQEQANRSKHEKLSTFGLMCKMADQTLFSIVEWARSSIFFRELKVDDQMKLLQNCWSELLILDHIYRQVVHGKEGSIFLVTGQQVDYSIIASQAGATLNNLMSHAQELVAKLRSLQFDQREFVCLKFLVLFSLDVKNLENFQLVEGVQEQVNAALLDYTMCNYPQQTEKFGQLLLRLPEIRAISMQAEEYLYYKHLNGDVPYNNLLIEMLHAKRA
COUP-TFII inh = NR2F2 transcriptional activity inhibitors, primary screen, cell-based, luciferase reporter, HEK293T, luminescence; COUP transcription factor 2 (Homo sapiens), P24468; HEK293T NGFI-A luciferase reporter; inhibition, % at 8.6 µM; hit rate 0.7% among 370,000; AID 686940, 2013;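 active = inhibition above a per-plate cutoff, mean inhibition of test wells between control levels plus 3 SD, cut at about 38% in these data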;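 also: cells cotransfected with COUP-TFII expression vector driving the NGFI-A reporter; 0% = median of COUP-TF2 test wells and 100% = reporter-only cells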
Gal4-VP16 ctr = Gal4-VP16 luciferase reporter inhibitors, counter-screen for COUP-TFII antagonist project, cell-based, luminescence, HEK293. hit rate 25% among 2,500. inhibition, % at 8.5 µM. AID 687007, 2013. shares compounds with COUP-TFII inh; in the data active = inhibition above about 13%
NR2F2 inh conf = NR2F2 transcriptional activity inhibitors, confirmation, cell-based, luciferase reporter, HEK293, triplicate | shares compounds with COUP-TFII inh | HEK293 NGFI-A luciferase reporter, luminescence | inhibition, % at 8.5 µM | hit rate 45% among 2,500;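 active = mean inhibition over three repeats above a set limit taken from the earlier primary screen, cut at about 38% in these data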;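 also: 100% = cells given the luciferase reporter alone without the COUP-TF2 vector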
Starred values were filed as active, the others as inactive; . = not tested or not shown; ! = a repeat was not active.

SMILES	NCOA1 inh	SRC3 inh	NCOA2 inhibitor	GalR3 antag	NR5A2 inv ag	COUP-TFII inh	Gal4-VP16 ctr	NR2F2 inh conf
CN(Cc1cccc(-c2cccnc2)c1)C(=O)Oc1ccc([N+](=O)[O-])cc1	.	.	52	-7	41	51*	9	31
CC(=O)OC[C@]12CCC(C)=C[C@H]1O[C@@H]1[C@H](O)[C@@H](OC(C)=O)[C@@]2(C)[C@]12CO2	95*	95*	75*	0	102*	91*	18*	90*
COc1ccc(-n2nnnc2C(CCc2ccccc2)N2CCC(n3c(=O)[nH]c4ccccc43)CC2)cc1 (stereo not drawn)	41	53	-3	-5	41	39*	1	22
COC(=O)C1=C(c2ccc(-c3ccccc3)c(F)c2)C[C@@H]2CC[C@H]1N2C(=O)NCCc1ccccc1	-5	4	9	-6	23	-2	.	.
Cc1ccccc1CN1Cc2cnnn2-c2ccccc2C1C#N (stereo not drawn)	19	14	48	-9	-17	39*	5	2
O=C(Nc1ccc(Cl)cc1C(=O)c1ccccc1)c1ccco1	-13	16	-11	-6	2	-10	.	.
COc1ccc(-[n+]2c(-c3ccccc3)cc(-c3ccccc3)cc2-c2ccccc2)cc1	.	.	21	-14	.	57*	20*	60*
Cc1cc(C)c(S(=O)(=O)N2Cc3ccccc3-n3nncc3C2)c(C)c1	15	-1	31	-4	12	40*	0	18
COc1ccc(N2C(=O)C(=O)N(c3ccc(OC)cc3)P2(=O)N(CCCl)CCCl)cc1	-9	0	2	-4	5	-8	.	.
Cc1cccc(Cn2cc(C=O)c3ccccc32)c1	13	17	30	-14	28	5	.	.
c1ccc2c(CNC3CCCCC3)c[nH]c2c1	.	.	9	-4	.	-10	.	.
O=[N+]([O-])c1ccc(-[n+]2c(-c3ccccc3)cc(-c3ccccc3)cc2-c2ccccc2)cc1	5	9	-10	-8	13	14	.	.
C1=C(c2ccccc2)CCNC1	8	23	6	3	-14	-22	.	.
O=C(C[n+]1ccn(CCCNP2(=O)C=C(c3ccccc3)OC(c3ccccc3)=C2)c1)c1ccccc1	-13	22	-6	-8	3	-33	.	.
CSc1ncc(Br)c(N2CC2)n1	-13	-4	-16	2	-4	0	.	.
CCCCn1c(NC(=O)c2ccco2)c(C(=O)OCC)c2nc3ccccc3nc21	3	-5	0	2	31	44*	0	2
CC(C)c1cc(Br)c(NC(=O)Nc2cccnc2)c(Br)c1	0	-13	27	-8	-14	11	.	.
CN(C)c1ccc(/C=C/c2cc[n+](C)c3ccccc23)cc1	68*!	67*!	-80	-5	86*	84*	23*	82*
O=c1[nH]c(=S)n(CCC2=CCCCC2)c(O)c1/C=N/Nc1ccccc1	-23	-2	22	-7	4	15	.	.
C[C@H]1CCC/C=C/[C@@H]2C[C@H](O)C[C@H]2[C@H](O)/C=C/C(=O)O1	23	68*!	26	0	90*	50*	10	33
CCCNS(=O)(=O)c1ccc(OCC(=O)N2CCN(Cc3ccc4c(c3)OCO4)CC2)c(C)c1	14	13	26	4	31	46*	1	21
Cc1ccc2nc(-c3ccc(CN4CCC(n5nnc6ccccc65)CC4)cc3)c(-c3ccccc3)nc2c1	.	.	19	-3	.	45*	-3	10
CC1OC(OC2CC(O)C3(CO)C4C(O)CC5(C)C(C6=CC(=O)OC6)CCC5(O)C4CCC3(O)C2)C(O)C(O)C1O (stereo not drawn)	90*	92*	73*	39*	103*	84*	53*	80*
CC(=O)c1cn(Cc2ccccc2F)c2ccccc12	35	25	-2	-11	38	54*	10	48*
CCC(C)C1NC(=O)C(NC(=O)C(CC(C)C)N(C)C(=O)C2CCCN2C(=O)C(C)O)C(C)OC(=O)C(Cc2ccc(OC)cc2)N(C)C(=O)C2CCCN2C(=O)C(CC(C)C)NC(=O)[C@H](C)C(=O)[C@H](C(C)C)OC(=O)CC1O (stereo partly drawn)	95*	94*	78*	-5	97*	91*	21*	88*
COc1cc(C)c(CNCCc2c[nH]c3ccccc23)cc1C	-10	4	12	-11	4	1	.	.
Cc1nc(-c2cccc(CN(C)C(=O)Oc3ccc([N+](=O)[O-])cc3)c2)no1	.	.	8	-4	22	7	.	.
COc1ccc(C(=O)CC(c2ccc3c(c2)OCO3)c2c(O)c3ccccc3oc2=O)cc1OC (stereo not drawn)	-27	-7	-27	-6	-12	8	.	.
Cc1nc2ccccc2c(=O)n1-c1ccc(Cl)c(Cl)c1	-296	-15	-120	-3	-51	-44	.	.

Bioassay records deposited in PubChem BioAssay by The Scripps Research Institute Molecular Screening Center.
